PubChem BioAssay AID485346 (Sanford-Burnham Center for Chemical Genomics, 2010)
Out of some 330,000 compounds screened, about 10,000 (3%) were called active. Only a selection was taken, and actives are over-represented in it overall. Values without a mark were called inactive.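 Rule for the calls: active = inhibition of at least 50% at 8 µM in the primary screen; inactive = the rest.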

molecular target: Protein Mdm4 (Homo sapiens) + E3 ubiquitin-protein ligase Mdm2 (Homo sapiens) (UniProt O15151+Q00987); experiment: disruptors of Mdm2/MdmX RING complex – cell-based, luminescence, split luciferase, SaOS-2, uHTS, primary screen (AID 485346); details: SaOS-2 split-luciferase Mdm2/MdmX complementation, at 8 µM, hits give high values
Sequence (O15151 whole entry, looked up): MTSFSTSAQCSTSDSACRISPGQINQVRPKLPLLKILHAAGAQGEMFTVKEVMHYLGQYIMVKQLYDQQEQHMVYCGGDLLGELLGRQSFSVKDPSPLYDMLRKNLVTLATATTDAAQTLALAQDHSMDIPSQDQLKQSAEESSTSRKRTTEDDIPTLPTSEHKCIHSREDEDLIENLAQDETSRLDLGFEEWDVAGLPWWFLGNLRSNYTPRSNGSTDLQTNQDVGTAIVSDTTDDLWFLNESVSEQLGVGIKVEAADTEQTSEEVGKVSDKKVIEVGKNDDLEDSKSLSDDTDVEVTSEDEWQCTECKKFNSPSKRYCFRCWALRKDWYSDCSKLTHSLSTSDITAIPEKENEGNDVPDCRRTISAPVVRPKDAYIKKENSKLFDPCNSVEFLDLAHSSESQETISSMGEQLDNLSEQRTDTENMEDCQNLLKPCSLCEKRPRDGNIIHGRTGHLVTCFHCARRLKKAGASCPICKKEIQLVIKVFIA
Sequence (Q00987 whole entry, looked up): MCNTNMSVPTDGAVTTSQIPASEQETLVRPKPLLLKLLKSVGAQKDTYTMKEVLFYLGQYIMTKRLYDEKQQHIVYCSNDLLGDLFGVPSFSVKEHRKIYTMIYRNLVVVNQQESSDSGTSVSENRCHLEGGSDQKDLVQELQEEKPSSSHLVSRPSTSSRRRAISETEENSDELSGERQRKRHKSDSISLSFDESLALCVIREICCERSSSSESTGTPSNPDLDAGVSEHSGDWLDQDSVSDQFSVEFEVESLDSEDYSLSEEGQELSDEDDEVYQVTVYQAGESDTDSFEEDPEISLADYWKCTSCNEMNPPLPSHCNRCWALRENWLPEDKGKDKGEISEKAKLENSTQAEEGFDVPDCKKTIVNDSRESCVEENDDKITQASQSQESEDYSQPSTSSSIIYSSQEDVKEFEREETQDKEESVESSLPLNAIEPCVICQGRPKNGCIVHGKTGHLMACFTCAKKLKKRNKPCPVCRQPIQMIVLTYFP

| SMILES | inhibition |
| --- | --- |
| CC(NC(=O)c1ccco1)C(=O)Nc1nc(-c2ccccn2)cs1 (stereo unspecified) | 21.9% |
| N#Cc1c(NC(=O)CSc2nc3ccccc3c(=O)n2Cc2ccco2)sc2c1CCCC2 | 54.1% (active) |
| CC1CC(=S)Nc2ccccc2N1Cc1ccccc1 (stereo unspecified) | 18.7% |
| O=C(C[C@H]1C[C@H](C(=O)N2CCOCC2)[C@@]2(CCC3CCCC3)c3[nH]c4ccc(Cl)cc4c3CCN2C1=O)NCc1ccco1 | 49.9% |
| Cc1ccc(-n2nc(C)c(/C=N/NC(=O)c3cccs3)c2Cl)cc1 | 3.87% |
| Cc1cccc(NS(=O)(=O)c2ccc(-c3cnc(C4CC4)o3)cc2)c1 | 65.1% (active) |
| CC(=O)Nc1ccc(CN2CCN(Cc3ccc(F)c(F)c3)C(CCO)C2)cc1 (stereo unspecified) | -4.68% |
| COc1ccc(C)cc1NC(=O)CSc1nnc2ccc(-c3ccccn3)nn12 | 15.8% |
| CC1Cc2ccccc2N1S(=O)(=O)c1cccc(C(=O)OCC(=O)N2CCOCC2)c1 (stereo unspecified) | 9.37% |
| O=[N+]([O-])c1ccc(F)cc1Oc1nc(-c2cccnc2)nc2ccccc12 | 27.2% |
| COc1cc2c(cc1OC)CN(C(=O)c1cc(S(=O)(=O)N3CCCCC3)ccc1Cl)CC2 | 20.3% |
| Cc1nc2nc(C)c(CCC(=O)N3CCN(c4ccccc4)CC3)c(C)n2n1 | 7.55% |
| COc1ccc(C2=NN(C(=O)c3ccccc3C(=O)O)C(c3ccccc3O)C2)cc1 (stereo unspecified) | -30.7% |
| CCc1noc(C)c1C(=O)Nc1nc2ccc(OC)cc2s1 | 0.6% |
| COc1ccc(-c2nn(-c3ccccc3)cc2/C=N/Nc2ccccn2)cc1OC | 34.3% |
| COc1ccccc1N1CCN(C(=O)c2c(-c3c(Cl)cccc3Cl)noc2C)CC1 | 15.5% |
| S=c1[nH]c(-c2cccs2)cn1-c1ccccc1 | -16.2% |
| CN(c1ccc(OCC(=O)NC2=NCCS2)cc1)S(=O)(=O)c1ccc(F)cc1 | -19.2% |
| O=C1CN(c2nc(-c3ccccc3)c3cc(Br)ccc3n2)c2ccccc2N1 | 66.1% (active) |
| COc1ccc(CNc2ncnc3ccccc23)cc1 | 21.5% |
| CCOc1ccc(NC(=O)CSc2nncn2C)cc1 | 6.1% |
| O=C(COC(=O)c1ccccc1Cl)NC1CCCCCCC1 | 4.18% |
| CCN1CCN(c2nc(Nc3cc(OC)ccc3OC)nc(Nc3cc(OC)ccc3OC)n2)CC1 | 56.2% (active) |
| NS(=O)(=O)c1ccc(CNC(=O)c2cccc(S(=O)(=O)N3CCc4ccccc43)c2)cc1 | 27.6% |
| CCn1c(CSCc2c(Cl)cccc2Cl)n[nH]c1=S | 7.91% |
| CN(c1ccc2nc3ccccc3c(=O)n2n1)C1CCCCC1 | 90.5% (active) |
